From PubChem BioAssay
Results with a measured potency or affinity are listed apart. Results filed as inconclusive are left out. Unmarked numbers belong to inactive results. The rule behind the calls is not given here.

Experiment: non-specific cell cytotoxicity, dose response, cytotoxicity control for PAX8 inhibitor project, plate reader, dry powder samples (AID 743021)
Conditions: cell line, non-specific cytotoxicity counter-screen; series mostly up to 35 µM; activity change, negative = cytotoxicity: at the top concentration

Structure (SMILES) | activity change, negative = cytotoxicity [%]
O=S(=O)(Nc1cccc(-c2cn3cccnc3n2)c1)c1ccc(Cl)cc1 | -2.25
C=C1C(=O)O[C@@H]2[C@H]1[C@@H](OC(=O)/C(C)=C/C)C/C(C)=C\C(=O)/C=C(\C)[C@@H]2O | 4.9
CN1CC(=O)N2C(c3ccc(Cl)cc3)c3[nH]c4ccccc4c3C[C@H]2C1=O (stereo not given in full) | -13.7
CCCCn1c(N)c(N(CCC(C)C)C(=O)COC(=O)c2ccc([N+](=O)[O-])s2)c(=O)[nH]c1=O | 19.1
COc1cccc(-c2cnc3c(NC=O)cc(-c4ccc(OC)cc4OC)cn23)c1 | 28.2
O=C(Nc1ccccc1)Nc1cc(OCC(F)(F)F)cc(OCC(F)(F)F)c1 | -0.948
C[C@H](NC(=O)c1ccco1)C(=O)Nc1cccc([N+](=O)[O-])c1 | 11.2
O=S(=O)(Nc1cc(Sc2ncn[nH]2)c(O)c2ccccc12)c1ccccc1 | -25.1
CCCCCc1cc(=O)oc2c(C(CCN3CCCCC3)c3ccc4c(c3)OCO4)c(OC)cc(OC)c12 (stereo not given) | -10.6
O=C(Cn1ncc(Cl)c(Cl)c1=O)NC(=O)NC1CCCCC1 | -16.3
COC(=O)[C@@]12C[C@@H](CC(=O)N3CCN(C(=O)c4ccco4)CC3)C(=O)N(Cc3ccccc3)C1=CCC(C)(C)C2 | 11.2
C=C1CC(COc2ccc3c(C)c(Cl)c(=O)oc3c2)(c2ccccc2)OC1=O (stereo not given) | 24.8
Cn1nnnc1Sc1ncnc2scc(-c3ccc(Br)cc3)c12 | 34.7
CC(/C=C1\SC(=O)N(CC(=O)Nc2ccc(O)cc2)C1=O)=C\c1ccccc1 | 26.6
COC(=O)[C@]12CCCCC=C1N(Cc1cccc3ccccc13)C(=O)[C@H](CC(=O)N1CCN(C(=O)c3ccco3)CC1)C2 | 23.6
